Measurements from PubChem BioAssay AID2401 (Southern Research Specialized Biocontainment Screening …, 2010).
About 530 (24%) of roughly 2,200 compounds were called active.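 How the source made its calls: active means inhibition above a set limit at one or more concentrations of the dose series; inactive means inhibition under that limit at every dose.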 These entries were drawn from the full list. Entries with a potency or affinity are not part of this list.

assay: nmpC-GFP reporter counter-screen in S. Typhimurium, dose response, counter-screen for PhoP regulon inhibitor project, Salmonella Typhimurium, GFP fluorescence (AID 2401); conditions: 4 h; series mostly up to 150 µM; inhibition: at the top concentration;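 further: S. typhimurium with Mg-insensitive nmpC-GFP reporter grown at 10 µM Mg2+; drop in reporter fluorescence reflects general culture growth inhibition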

Structure (SMILES)	inhibition
COc1cc(OC)c(NC(=O)Nc2ccc(OC)c(OC)c2)cc1Cl	10.1% (inactive)
O=[N+]([O-])c1nn(-c2cccc(Cl)c2)n(O)c1=NCc1cccnc1	5.14% (inactive)
O=c1c(Cl)c(Cl)cnn1-c1ccccc1	18.9% (inactive)
CC1(C)CC(=O)C(C=Nc2ccc(Cl)cn2)=C(O)C1	7.22% (inactive)
Cn1cccc1CC(=O)NNC(=S)Nc1ccc(Cl)cc1	8.8% (inactive)
Cc1cn([C@H]2C[C@H](N=[N+]=[N-])[C@@H](CO)O2)c(=O)[nH]c1=O	-4.31% (inactive)
Cc1c(C)n(Cc2ccccc2)c2ncnc(NN)c12	9.09% (inactive)
CCOCc1nnc(NC(=O)COC)s1	-6.16% (inactive)
O=c1c2ccccc2nnn1Cc1ccccn1	4.75% (inactive)
c1ccc(Oc2cc(-c3ccccc3)ncn2)cc1	-7.11% (inactive)
Oc1ccccc1NCC(O)Cn1ccc2ccccc21 (centres undefined)	15.1% (inactive)
Cc1ccc2nc(Cc3ccc(N)cc3)[nH]c2c1	29.3% (inactive)
CCOc1ccc(S(=O)(=O)Nc2ccc(C(=O)N/N=C/c3c(C)nn(-c4ccccc4)c3N3CCCC3)cc2)cc1	17.9% (inactive)
COc1ccccc1NS(=O)(=O)c1cccc(C(=O)N/N=C/c2c(C)nn(-c3ccccc3)c2N2CCCC2)c1	6.1% (inactive)
Cc1ccc(C(=O)N/N=C/c2ccc([N+](=O)[O-])s2)cc1	-4.76% (inactive)
O=C(NC(=S)N1CCN(c2c(Cl)cccc2[N+](=O)[O-])CC1)c1cccs1	-24% (inactive)
O=C(c1ccccc1)c1nc2ccccc2n(CCCn2c(=O)c(C(=O)c3ccccc3)nc3ccccc32)c1=O	-19.2% (inactive)
CCc1cccc(C)c1NC(=S)NCc1cccn1C	21.8% (inactive)
COc1cccc2[nH]c3c(N4CCN(Cc5ccc6c(c5)OCO6)CC4)ncnc3c12	-6.03% (inactive)
O=C(NCc1ccco1)C1CC(=O)N(CCc2ccccc2)C1 (centres undefined)	9.58% (inactive)

Structure (SMILES)	inhibition
N#C/C(=C\c1ccc(F)c(F)c1)C(=O)NC1CCCCC1	-10.3% (inactive)
CCSc1nc(C2CC2)cc(-c2cccs2)c1C#N	-18.4% (inactive)
CNc1nc(Sc2ccccc2)cc(C(F)(F)F)n1	-12.6% (inactive)
Cc1cc(C)c2nc(NNC(=O)c3ccc(S(=O)(=O)N4CCCCC4)cc3)sc2c1	21.1% (inactive)
O=S(=O)(Cc1ccccc1Cl)N1CCN(Cc2ccc3c(c2)OCO3)CC1	-19.7% (inactive)
COc1cc(CNCc2cccs2)cc(Br)c1OC	2.17% (inactive)
COc1ccccc1CNc1nc2nc(C)c(C)c(=O)n2[nH]1	-8.36% (inactive)
Brc1cccc(CNCc2cccs2)c1	38.1% (inactive)
COc1ccc(CCNC(=S)Nc2cccc3ccccc23)cc1	-16.6% (inactive)
Cc1cccc(Nc2ncccc2C(=O)NCc2cccs2)c1C	-18.4% (inactive)
Cn1c(=O)c(=O)n(C)c2cc(S(=O)(=O)Nc3ccc4c(c3)OCCO4)ccc21	-14.2% (inactive)
COc1ccc(/C=N/NC(=O)CC(=O)NCc2cccnc2)cc1	-30.6% (inactive)
CC(=O)Nc1ccc(C(=O)N2CCN(C(=O)c3ccco3)CC2)cc1	-16.6% (inactive)
COc1ccc(S(=O)(=O)Nc2ccc(F)c(F)c2)cc1Cl	-16.4% (inactive)
OC(COc1ccc2c(c1)CCC2)Cn1cnc2ccccc21 (centres undefined)	-22.3% (inactive)
O=C(Nc1cccc(Cl)c1)Nc1ccc2c(c1)OCO2	22.9% (inactive)
O=S1(=O)CC(O)C(Nc2ccccc2Cl)C1 (centres undefined)	-5.93% (inactive)
NC(=O)c1ccccc1N=Cc1ccccn1	-16.6% (inactive)
CCCc1cc(=O)oc2cc(OCC(=O)N3CCc4ccccc43)ccc12	-31.7% (inactive)
CN1CCCC(OC(=O)c2ccc(Cl)cc2)C1 (centres undefined)	4.83% (inactive)

Structure (SMILES)	inhibition
O=C(/C=C\c1ccco1)Nc1nc(-c2ccccc2)cs1	8.94% (inactive)
Cc1cc(C)c2c(c1)NC(=O)C2(O)CC(=O)c1cccs1 (centres undefined)	-27.9% (inactive)
O=C(c1ccc(-c2ccccc2)cc1)c1ccccc1C(=O)N1CCOCC1	-35.4% (inactive)
COc1ccc(/C=C/C(=O)NC(=S)NNC(=O)c2cnccn2)cc1	28.6% (inactive)
N#Cc1c(NC(=O)c2cnccn2)sc2c1CCCC2	-36.9% (inactive)
CC(=O)C1=C(C)NC(SCSc2ccccc2)=C(C#N)C1c1cccnc1 (centres undefined)	-11% (inactive)
CC(=O)NC1C(c2nc3ccccc3s2)=C(c2ccccc2)C(=O)N1c1ccc(C)cc1 (centres undefined)	-5.01% (inactive)
COc1cccc(-c2nc(-c3ccc(Br)o3)no2)c1	-20.9% (inactive)
CCc1ccc(OCC(=O)Nc2ccc(-c3cc4ccccc4oc3=O)c(OC)c2)cc1	-8.74% (inactive)
CC(=O)Nc1cc(N=Cc2ccc(O)cc2O)c(Cl)cc1Cl	24.2% (inactive)
Oc1ccc(/C=N/n2cnn(Cc3ccccc3Cl)c2=S)c(O)c1	-8% (inactive)
Oc1ccc(/C=N/NC2=NCCCCC2)c(O)c1	-12.8% (inactive)
O=C(O)CCS(=O)(=O)c1ccc(-c2ccccc2)cc1	-15.4% (inactive)
O=C(c1ccco1)c1cn(CC(=O)N2CCCc3ccccc32)c2ccccc12	17.9% (inactive)
Cc1ccc([N+](=O)[O-])cc1NC(=O)CN(C(=O)c1ccc(Cl)cc1)C1CCCCC1	8.04% (inactive)
O=C(/C=C/c1ccccc1)N/C(=C/c1ccccc1)C(=O)N1CCOCC1	-19.8% (inactive)
COc1cc(OC)cc(C(=O)N[C@H](C(=O)OCC(=O)Nc2ccc(C(N)=O)cc2)C(C)C)c1	0.38% (inactive)
O=C(N/N=C/c1ccc(O)cc1O)C(=O)N/N=C/c1ccc(O)cc1O	-9.16% (inactive)
CC1C(=O)NN=C1C(=O)N/N=C\c1ccc(O)cc1O (centres undefined)	-83.9% (inactive)
